In the library only some 3.8% were active in any assay of this set; here they are far more common.
Gli-Sufu block: blocks Gli-Sufu signaling in a luciferase reporter. Sufu-KO-LIGHT fibroblasts, Gli luciferase reporter luminescence. inhibition, % at 5 µM. actives 0.74% (n = 340,000). AID 588413;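 active = inhibition above about 55%, limit read from the data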;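 also: 0% = DMSO-treated cells and 100% = wells with medium but no cells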
Shn3 3UTR inh: inhibitors of Schnurri-3 3'UTR reporter in osteoblasts; inhibition, % at 12.5 µM; Clone20 osteoblast Shn3 3'UTR firefly luciferase, 24 h; AID 588674; actives 0.52% (n = 360,000);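 active = mean inhibition of at least 75% with every replicate also reaching 75%; inconclusive = mean inhibition at least 75% but some replicate below; inactive = mean inhibition below 75%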;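 also: 0% = median of neutral control wells and 100% = pilot-screen positive control compound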
Mdm2-MdmX inh: inhibitors of human Mdm2/MdmX interaction | O15151+Q00987 | SaOS-2 split-luciferase Mdm2/MdmX complementation, luminescence | inhibition, % at 8 µM | actives 3% (n = 330,000);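 active = inhibition of at least 50% at 8 µM in the primary screen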
697 NFkB inh: inhibitors of the PMA/ionomycin-induced NF-kB reporter in 697 B cells | 697 B-cell NF-kB luciferase reporter, 16 h | actives 0.33% (n = 330,000) | inhibition, % at 4 µM | AID 435022; in the data active = inhibition above about 35%
Jurkat NFkB inh: lowers PMA/ionomycin-induced NF-kB signal in Jurkat cells. inhibition, % at 4 µM. PMA/ionomycin-induced NF-kB luciferase reporter, luminescence. actives 0.53% (n = 330,000); in the data active = inhibition above about 50%
Mdm2 MdmX conf: confirmation of human Mdm2/MdmX interaction inhibitors; shares compounds with Mdm2-MdmX inh; Mdm2-MdmX binding, luminescent assay; inhibition, % at 8 µM; actives 55% (n = 10,000); AID 489028; in the data active = inhibition above about 40%
Full FLuc ctr: full-length luciferase inhibition in Mdm2/MdmX counter-screen. shares compounds with Mdm2-MdmX inh. SaOS-2 full-length luciferase counterscreen, luminescence. inhibition, % at 8 µM. actives 77% (n = 6,200). AID 504607;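 active = mean inhibition at 8 µM reaching about 37%, which flags the compound as non-specific, limit read from the data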;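 also: p53-null SaOS-2 cells with luciferase driven by a doxycycline-inducible promoter; compound on cells about two nights before reading with doxycycline added after day one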
* hit, by the source's call; ? = inconclusive; nt = no result shown.

SMILES	Gli-Sufu block	Shn3 3UTR inh	Mdm2-MdmX inh	697 NFkB inh	Jurkat NFkB inh	Mdm2 MdmX conf	Full FLuc ctr
COc1ccc(CCNCC(O)COc2ccc(OC)cc2C(C)(C)C)cc1 (centres undefined)	5	-5	23	7	-7	nt	nt
CCCC(=O)N1CCN(c2ccc(NC(=O)c3ccc([N+](=O)[O-])o3)cc2)CC1	21	44	nt	nt	nt	nt	nt
Cc1cccc(NC(=O)Nc2ccc(C#N)cc2)n1	0	-5	78*	-86	37	67*	78*
CCC(=O)NC(c1ccco1)c1cc(Cl)c2ccccc2c1O (centres undefined)	11	-15	-24	0	14	nt	nt
N#CCC(=O)N/N=C/c1cc(-c2ccccc2)n(-c2ccc(Cl)cc2)c1-c1ccccc1	15	nt	49	27	7	nt	nt
Cc1ccc(/C=N/NC(=O)c2c(-c3ccccc3)noc2C)c(O)c1	nt	79	65*	-70	-19	62*	31
O=S(=O)(c1ccc(Cl)cc1)N1CCN(C(=S)NCC2CCCO2)CC1 (centres undefined)	9	10	22	20	13	nt	nt
Cc1n[nH]c(C)c1C(=O)CC1(O)C(=O)N(Cc2ccccc2)c2ccc(Br)cc21 (centres undefined)	-3	-12	-28	-1	17	nt	nt
COc1c(C=O)c2c(c(OC)c1OC)-c1ccc(OC)c(=O)cc1C(NC(C)=O)CC2 (centres undefined)	43	34	nt	nt	nt	nt	nt
CCc1nn(C(C)C(=O)NCc2cccc(Cl)c2)c(=O)c2cc3occc3n12 (centres undefined)	3	-4	31	-9	17	nt	nt
CNC[C@H]1OCc2ccccc2-c2ccccc2C(=O)N([C@H](C)CO)C[C@H]1C	nt	-4	nt	nt	nt	nt	nt
C=CC[C@H](CC(=O)N(CCO)Cc1ccccc1)C(=O)N[C@H](COC(=O)[C@@H](CC=C)Cc1ccc(F)cc1)Cc1ccccc1	10	1	71*	-5	0	27	nt
Cc1cc(C)c2c(CCl)cc(=O)oc2c1	-3	-15	70*	13	5	61*	100*
COc1ccccc1CC(NC(C)=O)C(=O)NC1CCN(C(=O)NCc2ccccc2)CC1 (centres undefined)	0	10	21	-20	-5	nt	nt
CCCCn1c(=N)n(CC(=O)c2ccc(OC)cc2)c2ccccc21	nt	nt	79*	-5	36	44*	48*
Nc1ncnc2c1ncn2CCOc1ccccc1	-5	-15	59*	-54	9	7	nt
CC(C)Nc1nc(NC(C)(C)C)nc(Oc2ccc(=O)n(C)n2)n1	11	-2	37	31	3	nt	nt
C#CCOCCOCCOCCNc1nc(N2CCN(C(=O)CCCCCCCCCCNC(=O)Cn3cc(CCCCCN)nn3)CC2)nc(N2CCN(C(=O)CCCCCCCCCCNC(=O)[C@H]([C@@H](C)CC)n3cc(CCCCCN)nn3)CC2)n1	5	79	100*	-47	-16	21	nt
Cn1c(SCC(=O)NCCc2ccccc2)ncc(C(=O)Nc2ccc(F)cc2)c1=O	11	-21	10	7	-1	nt	nt
CCN(CC)S(=O)(=O)c1ccc2c(c1)C(=NO)c1cc(S(=O)(=O)N(CC)CC)ccc1-2	12	64	83*	-22	12	68*	24
O=C(N/N=C/c1ccc(F)cc1)c1c(O)c2ccccc2[nH]c1=O	-14	-35	88*	-1	-7	4	nt
CCc1cc2ccc(OC)cc2nc1SCC(=O)Nc1cc(C)on1	-2	23	50*	1	0	32	nt
CCC(=O)N1CCN(c2ccc(NC(=O)c3ccc([N+](=O)[O-])o3)cc2)CC1	9	?	nt	nt	nt	nt	nt
Cc1cc(Sc2ncnc(N)c2[N+](=O)[O-])ncn1	0	99*	93*	-10	4	-1	nt
Cc1cccc(Sc2ccc([N+](=O)[O-])cc2[N+](=O)[O-])n1	-3	-48	28	-3	-11	nt	nt
FC(F)(F)c1cnc(NNC(=S)Nc2ccc(Cl)cc2)c(Cl)c1	24	18	90*	-13	12	67*	23
CC1(C)COC(/C=C/c2cccc([N+](=O)[O-])c2)=N1	-6	-42	79*	8	9	72*	39*
COc1ccc(-c2cc(-c3nc4ccccn4c3NCc3ccccc3)ccc2OC)cc1	90*	97*	99*	22	3	99*	52*

Assay outcomes: PubChem, several laboratories
